Source: PubChem BioAssay
Activity calls are given as the source filed them.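 How the source made its calls, unless noted: active means inhibition above 54%, about 3 SD of non-fluorescent compounds; inactive means the rest.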

target: Beta-2 adrenergic receptor (Homo sapiens) (UniProt P07550); assay: agonist-induced loss of surface beta2AR – cell-based, FAP fluorogen, flow cytometry, validation set, pilot screen (AID 504459;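 active means percent response above 42, roughly 3 SD of non-fluorescent test compounds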;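 further: agonist-driven loss of surface beta2AR via internalization measured by FAP dye flow cytometry; reference of the scale not given here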); details: Am2.2-beta2AR cells, at 10 µM, stronger effect = higher value
Sequence (P07550 whole entry, looked up): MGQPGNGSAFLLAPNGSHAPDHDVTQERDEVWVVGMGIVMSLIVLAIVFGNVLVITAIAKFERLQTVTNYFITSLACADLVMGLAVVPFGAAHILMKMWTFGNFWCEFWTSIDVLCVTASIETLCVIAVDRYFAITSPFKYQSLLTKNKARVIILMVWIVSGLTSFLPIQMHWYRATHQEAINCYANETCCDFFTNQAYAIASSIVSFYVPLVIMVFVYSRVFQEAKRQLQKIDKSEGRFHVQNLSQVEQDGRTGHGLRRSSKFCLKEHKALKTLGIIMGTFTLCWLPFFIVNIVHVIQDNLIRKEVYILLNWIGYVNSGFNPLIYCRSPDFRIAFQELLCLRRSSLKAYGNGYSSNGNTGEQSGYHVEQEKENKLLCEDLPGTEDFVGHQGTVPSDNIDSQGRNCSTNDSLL

response, inactive:
O=P(O)(O)CP(=O)(O)O -17.7%
CCCCC[C@H](O)/C=C/[C@@H]1[C@@H](C/C=C\CCCC(=O)OC)[C@@H](O)C[C@H]1O 4.64%
Cc1cc(C(C)(C)C)cc(C)c1CC1=NCCN1 -5.36%
CC1CCCc2sc3ncn(N)c(=N)c3c21 (stereo unspecified) 31.1%
O=C1NC2(Nc3ccccc31)C(=O)Nc1ccc(Br)cc12 (stereo unspecified) -4.23%
Cc1cc(-c2ccccc2)nnc1NCCN1CCOCC1 2.57%
Cc1ccccc1OCC(O)CN1CCN(C)CC1 (stereo unspecified) -6.23%
COc1cc(/C=C/C(=O)N2CCCC2)cc(OC)c1OC -5.19%
Nc1c2c(nc3ccccc13)CCCC2 -14.3%
COc1ccc(C2C3C(C)=NN=C3CC(C)(O)C2C(C)=O)cc1 (stereo unspecified) -1.78%
O=c1c2ccccc2nnn1Cc1cccc2ccccc12 -3.06%
CC1(C)CC(=O)C(C(=O)CCCCC(=O)C2C(=O)CC(C)(C)CC2=O)C(=O)C1 -2.15%
COC(=O)c1ccc(CC(=O)c2ccc(O)cc2O)o1 7.39%
O=C(CCCCCCCC(=O)c1ccccc1)c1ccccc1 9.71%
CC(=O)OC[C@H]1O[C@@H](n2ncc(=O)[nH]c2=O)[C@H](OC(C)=O)[C@@H]1OC(C)=O -6.75%
CC1CNCCN1S(=O)(=O)c1cccc2cnccc12 (stereo unspecified) -6.28%
COc1cc(C2C(C(=O)c3ccc(C)o3)=C(O)C(=O)N2Cc2cccnc2)ccc1O (stereo unspecified) -8.26%
Cc1ccccc1NC(=O)C1c2ccccc2Oc2ccccc21 -5.21%
COc1ccc(-c2coc3cc(O)cc(O)c3c2=O)cc1 -6.34%
Nc1cccc(C(=O)O)c1 -6.68%
CCN1CCN(C(=O)N[C@@H](C(=O)N[C@@H]2C(=O)N3[C@@H]2SC(C)(C)[C@@H]3C(=O)O)c2ccccc2)C(=O)C1=O -5.92%

target: AP-2 complex subunit beta (Homo sapiens) (UniProt P63010); assay: beta-arrestin/AP2 interaction blockers – biochemical, validation set, GST-AP2 beads, flow cytometry, pilot screen (AID 504541); details: FITC arrestin peptide, at 10 µM, stronger effect = higher value, AP2 beta2 appendage fragment, R879A mutant;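 further: AP2 carries R879A mutation and is captured from E. coli lysate; bead-bound FITC arrestin peptide fluorescence measuring arrestin peptide binding to AP2; 0% = DMSO wells and 100% = excess unlabeled arrestin peptide control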
Sequence (P63010 whole entry, looked up, the tested form may be a part, one chain of several): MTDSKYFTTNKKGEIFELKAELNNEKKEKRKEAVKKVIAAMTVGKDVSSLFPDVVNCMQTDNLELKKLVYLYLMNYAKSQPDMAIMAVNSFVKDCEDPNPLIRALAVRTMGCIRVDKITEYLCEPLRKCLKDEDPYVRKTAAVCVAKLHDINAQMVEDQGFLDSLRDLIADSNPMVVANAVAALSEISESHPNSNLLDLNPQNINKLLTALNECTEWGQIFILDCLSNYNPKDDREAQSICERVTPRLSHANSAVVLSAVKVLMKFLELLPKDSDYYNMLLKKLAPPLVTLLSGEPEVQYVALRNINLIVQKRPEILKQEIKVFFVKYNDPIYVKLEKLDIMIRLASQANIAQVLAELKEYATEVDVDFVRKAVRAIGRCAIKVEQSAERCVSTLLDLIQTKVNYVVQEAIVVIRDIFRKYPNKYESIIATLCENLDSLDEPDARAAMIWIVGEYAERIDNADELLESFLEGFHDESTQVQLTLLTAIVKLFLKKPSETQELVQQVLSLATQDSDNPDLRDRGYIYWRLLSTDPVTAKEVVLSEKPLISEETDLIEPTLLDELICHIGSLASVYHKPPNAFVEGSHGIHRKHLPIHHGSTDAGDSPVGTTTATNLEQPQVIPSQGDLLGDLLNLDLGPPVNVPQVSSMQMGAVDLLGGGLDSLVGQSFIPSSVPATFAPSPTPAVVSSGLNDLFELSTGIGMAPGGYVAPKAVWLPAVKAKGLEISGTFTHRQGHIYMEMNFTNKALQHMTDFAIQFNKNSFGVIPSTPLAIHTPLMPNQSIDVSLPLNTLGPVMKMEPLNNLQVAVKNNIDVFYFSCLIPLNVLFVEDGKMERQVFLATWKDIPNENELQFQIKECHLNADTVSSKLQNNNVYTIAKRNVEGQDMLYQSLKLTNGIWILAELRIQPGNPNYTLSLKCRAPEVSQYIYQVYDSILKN

inhibition, inactive:
C[C@]12CC[C@@H]3c4ccc(OS(=O)(=O)O)cc4CC[C@H]3[C@@H]1CCC2=O -3.24%
O=C1C2C3C=CC(C4CC34)C2C(=O)N1/N=C/c1ccc(-c2ccc([N+](=O)[O-])cc2)o1 (stereo unspecified) 14.3%
Cc1oc2ccc(OC(=O)c3cccs3)cc2c1C(=O)OC(C)C -7.21%
COc1ccc(CCN(C)CC(=O)Nc2cc(C)nc3ccccc23)cc1OC -0.03%
C[C@]12C=CC(=O)C=C1CCC1C3CC[C@](O)(C(=O)CO)[C@@]3(C)CC3OC312 (stereo partly specified) -1.32%
c1ccc2c(c1)CCCC2C1=NCCN1 (stereo unspecified) -7.04%
C=CCc1cc(Cl)ccc1OCCOCCN(C)C -5.37%
COc1cc2c(cc1OC)C(Cc1ccc(O)cc1)N(C)CC2 (stereo unspecified) 2.93%
CCOc1ccc(C(=O)Nc2ccc(N3CCN(C(C)=O)CC3)cc2)cc1[N+](=O)[O-] -0.46%
OCCN(CCO)c1ccc2ccccc2c1 -3.97%
COc1ccc(CN(C)CCc2ccccn2)cc1OC -9.53%
CC(=O)OCC1OC(n2ccc(=O)[nH]c2=O)C(O)C1O (stereo unspecified) -6.88%
CC(=O)N1N=C(c2cccs2)CC1c1ccc(C)o1 (stereo unspecified) -6.28%
Cc1cc(C)c2c(CCl)cc(=O)oc2c1 2.3%
NC12CC3CC(CC(C3)C1)C2 0.4%
CC12CCC(C(=O)N3CCCCC3)([C@H](Br)C1=O)C2(C)C (stereo partly specified) -4.61%
CC(NCCC(c1ccccc1)c1ccccc1)c1ccccc1 (stereo unspecified) 0.65%
O=P(O)(O)CP(=O)(O)O -22.1%
CCCCC[C@H](O)/C=C/[C@@H]1[C@@H](C/C=C\CCCC(=O)OC)[C@@H](O)C[C@H]1O -11.2%
Cc1cc(C(C)(C)C)cc(C)c1CC1=NCCN1 5.97%
CC1CCCc2sc3ncn(N)c(=N)c3c21 (stereo unspecified) -3.27%
O=C1NC2(Nc3ccccc31)C(=O)Nc1ccc(Br)cc12 (stereo unspecified) 1.97%
Cc1cc(-c2ccccc2)nnc1NCCN1CCOCC1 -1.22%
Cc1ccccc1OCC(O)CN1CCN(C)CC1 (stereo unspecified) 5.62%
COc1cc(/C=C/C(=O)N2CCCC2)cc(OC)c1OC -0.17%
CNCCCN1c2ccccc2CCc2ccccc21 -10.5%
Nc1c2c(nc3ccccc13)CCCC2 3.69%
COc1ccc(C2C3C(C)=NN=C3CC(C)(O)C2C(C)=O)cc1 (stereo unspecified) 12.8%
O=c1c2ccccc2nnn1Cc1cccc2ccccc12 -7.09%
CC1(C)CC(=O)C(C(=O)CCCCC(=O)C2C(=O)CC(C)(C)CC2=O)C(=O)C1 -8.71%
COC(=O)c1ccc(CC(=O)c2ccc(O)cc2O)o1 5.21%
O=C(CCCCCCCC(=O)c1ccccc1)c1ccccc1 -3.86%
CC(=O)OC[C@H]1O[C@@H](n2ncc(=O)[nH]c2=O)[C@H](OC(C)=O)[C@@H]1OC(C)=O -6.69%
CC1CNCCN1S(=O)(=O)c1cccc2cnccc12 (stereo unspecified) -9.84%
COc1cc(C2C(C(=O)c3ccc(C)o3)=C(O)C(=O)N2Cc2cccnc2)ccc1O (stereo unspecified) -5.82%
Cc1ccccc1NC(=O)C1c2ccccc2Oc2ccccc21 -0.97%
COc1ccc(-c2coc3cc(O)cc(O)c3c2=O)cc1 1.72%
Nc1cccc(C(=O)O)c1 -0.66%
CCN1CCN(C(=O)N[C@@H](C(=O)N[C@@H]2C(=O)N3[C@@H]2SC(C)(C)[C@@H]3C(=O)O)c2ccccc2)C(=O)C1=O 3.29%
COCCc1ccc(OCC(O)CNC(C)C)cc1 (stereo unspecified) -6%
